From PubChem BioAssay (Tox21) come the findings set out here.

Records with an inconclusive call do not appear. Unmarked numbers belong to inactive results. Activity calls are given as the source filed them. Calls come from the whole dose curve; as a rule, active = well fitted curve in the direction sought with a large enough effect in the repeat runs; inconclusive = weak or mixed curves; inactive = no such curve, though single readings can be large; an effect the other way counts as inactive or inconclusive. Non-standard residues stand in square brackets, D forms with d. Residues, ends and D or L forms follow the SMILES beside them. *: point of attachment. Sta = CC(C)C[C@H](N)[C@@H](O)CC(=O)O; Isovaleryl = CC(C)CC(=O)*

Assay [1] has as its target Nuclear receptor subfamily 1 group I member 2 (Homo sapiens) (UniProt O75469). The assay is described as follows: CYP3A4 induction through human pregnane X receptor (PXR) by small molecules, qHTS assay (AID 1346984). Note: nearly all actives have a fitted effect of over 40% in size. Summed up:
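After 24 h at 37C with compound, DPX-2 cells (HepG2, co-transfected PXR response element and CYP3A4 promoter-luciferase) got 3uM final P450-Glo Luciferin-IPA for 3 h; One-Glo luminescence followed.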
Background: In qHTS, concentration-response curves come from the screen itself.

Assay [2] has the same target. Briefly: Human pregnane X receptor (PXR) activation by small molecules, qHTS assay (AID 1346985). Note: nearly all actives have a fitted effect of over 40% in size. Summed up: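 DPX-2 cells (HepG2 co-transfected with a PXR response element and a CYP3A4-promoter luciferase construct) were seeded at 2,000 per well, rested 5 hr at 37C, then exposed to DMSO-dissolved compounds for 24 hr. Activation was read as luciferase luminescence.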

Assay [3] has as its target Cytochrome P450 2C19 (Homo sapiens) (UniProt P33261). The assay is described as follows: Cytochrome P450 Family 2 Subfamily C Member 19 (CYP2C19) small molecule antagonists: luciferase reporter qHTS assay (AID 1671197). For activity change, negative = inhibition: series mostly up to about 120 µM. Note: nearly all actives have a fitted effect of over 65% in size. Note: potency is the fitted concentration of half-maximal effect. Put shortly: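 P450-Glo CYP2C19 screening system; proluciferin substrate; DMSO compound stocks; 10 min RT preincubation; NADPH regeneration, 1 h at 37C; luciferin detection reagent, 20 min RT; luminescence as RLU.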
In general terms: Reporter assays use an easily measured gene product as a stand-in for the process of interest.

Assay [4] deals with Cytochrome P450 2C9 (Homo sapiens) (UniProt P11712). Briefly: Cytochrome P450 Family 2 Subfamily C Member 9 (CYP2C9) small molecule antagonists: luciferase reporter qHTS assay (AID 1671198). For activity change, negative = inhibition: series mostly up to about 120 µM. Note: nearly all actives have a fitted effect of over 50% in size. Note: potency is the fitted concentration of half-maximal effect. Summed up:
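P450-Glo proluciferin substrate with CYP2C9 enzyme; 10 min RT preincubation, then NADPH regeneration 1 h at 37C; luciferin detection reagent 20 min RT, luminescence in relative luminescence units.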

The target of assay [5] is Cytochrome P450 1A2 (Homo sapiens) (UniProt P05177). Briefly: Cytochrome P450 Family 1 Subfamily A Member 2 (CYP1A2) small molecule antagonists: luciferase reporter qHTS assay (AID 1671199). For activity change, negative = inhibition: series mostly up to about 120 µM. Note: nearly all actives have a fitted effect of over 50% in size. Note: potency is the fitted concentration of half-maximal effect. Put shortly:
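Read-out is luminescence from luciferin detection reagent (20 min) proportional to CYP1A2 activity; compounds in DMSO preincubated 10 min with enzyme and proluciferin substrate, then NADPH regeneration solution, 1 h, room temperature.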

The target of assay [6] is Voltage-gated inwardly rectifying potassium channel KCNH2 (Homo sapiens) (UniProt Q12809). Briefly: Human Ether-a-go-go-Related Gene (hERG) channel small molecule antagonists: fluorescence cell-based qHTS assay (AID 1671200).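 Note: hERG-expressing U2OS cells given a thallium stimulus after FluxOR II dye loading; series mostly up to about 77 µM; nearly all actives have a fitted effect of over 50% in size.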 Summed up: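 Kinetic two-minute fluorescence traces, sampled at 1 s, were collected following thallium stimulus of U2OS cells (1000 per well) that had been cultured overnight at 37 C and loaded with FluxOR II.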
Voltage-gated inwardly rectifying potassium channel KCNH2 (Homo sapiens), sequence (Q12809 whole entry, looked up): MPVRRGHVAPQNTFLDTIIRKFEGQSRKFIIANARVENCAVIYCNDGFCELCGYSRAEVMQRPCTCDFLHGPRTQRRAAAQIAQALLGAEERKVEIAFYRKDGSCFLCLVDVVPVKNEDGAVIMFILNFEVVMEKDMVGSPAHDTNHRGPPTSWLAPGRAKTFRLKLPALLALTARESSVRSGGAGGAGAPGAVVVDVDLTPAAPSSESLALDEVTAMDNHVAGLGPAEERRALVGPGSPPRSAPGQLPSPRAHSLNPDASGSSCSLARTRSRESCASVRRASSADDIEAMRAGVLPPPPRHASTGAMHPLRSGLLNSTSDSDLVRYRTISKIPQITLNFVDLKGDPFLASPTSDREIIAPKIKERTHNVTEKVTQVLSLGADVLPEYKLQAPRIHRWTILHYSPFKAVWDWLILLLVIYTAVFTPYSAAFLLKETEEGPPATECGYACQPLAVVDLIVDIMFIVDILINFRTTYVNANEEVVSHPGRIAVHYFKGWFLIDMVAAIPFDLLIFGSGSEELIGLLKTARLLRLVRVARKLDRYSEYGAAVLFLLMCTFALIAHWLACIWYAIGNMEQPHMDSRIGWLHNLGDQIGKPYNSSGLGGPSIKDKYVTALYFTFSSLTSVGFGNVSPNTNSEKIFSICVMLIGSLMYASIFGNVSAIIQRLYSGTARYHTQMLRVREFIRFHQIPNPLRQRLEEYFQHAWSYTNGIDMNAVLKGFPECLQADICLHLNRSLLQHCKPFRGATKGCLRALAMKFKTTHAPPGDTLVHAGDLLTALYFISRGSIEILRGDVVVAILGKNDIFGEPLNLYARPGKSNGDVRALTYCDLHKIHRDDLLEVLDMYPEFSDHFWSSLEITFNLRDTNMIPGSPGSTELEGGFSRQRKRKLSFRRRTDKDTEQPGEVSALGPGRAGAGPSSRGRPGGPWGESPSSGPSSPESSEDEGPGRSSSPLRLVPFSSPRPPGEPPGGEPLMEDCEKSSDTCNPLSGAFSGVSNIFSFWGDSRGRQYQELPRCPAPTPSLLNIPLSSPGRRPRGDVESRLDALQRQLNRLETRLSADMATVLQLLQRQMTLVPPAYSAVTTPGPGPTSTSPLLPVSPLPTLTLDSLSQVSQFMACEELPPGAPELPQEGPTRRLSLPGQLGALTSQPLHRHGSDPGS
On the technique in general: The hERG channel carries a current that helps repolarise heart muscle cells.

For assay [7], the target named is Cytochrome P450 3A4 (Homo sapiens) (UniProt P08684). The assay is described as follows: Cytochrome P450 Family 3 Subfamily A Member 4 (CYP3A4) small molecule antagonists: luciferase reporter qHTS assay (AID 1671201). Note: series mostly up to about 120 µM; nearly all actives have a fitted effect of over 50% in size. Put shortly:
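Proluciferin-to-luciferin conversion by CYP3A4, NADPH-regenerated, 1 h RT; luminescence read as RLU. Ketoconazole as control.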

In assay [8] the target is Cytochrome P450 2D6 (Homo sapiens) (UniProt P10635). Briefly: Cytochrome P450 Family 2 Subfamily D Member 6 (CYP2D6) small molecule antagonists: luciferase reporter qHTS assay (AID 1671196). Put shortly: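 Chemicals tested for interference with CYP2D6 activity; proluciferin substrate, NADPH regeneration, 1 h at room temperature, luminescent detection.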
Cytochrome P450 2D6 (Homo sapiens), sequence (P10635 whole entry, looked up): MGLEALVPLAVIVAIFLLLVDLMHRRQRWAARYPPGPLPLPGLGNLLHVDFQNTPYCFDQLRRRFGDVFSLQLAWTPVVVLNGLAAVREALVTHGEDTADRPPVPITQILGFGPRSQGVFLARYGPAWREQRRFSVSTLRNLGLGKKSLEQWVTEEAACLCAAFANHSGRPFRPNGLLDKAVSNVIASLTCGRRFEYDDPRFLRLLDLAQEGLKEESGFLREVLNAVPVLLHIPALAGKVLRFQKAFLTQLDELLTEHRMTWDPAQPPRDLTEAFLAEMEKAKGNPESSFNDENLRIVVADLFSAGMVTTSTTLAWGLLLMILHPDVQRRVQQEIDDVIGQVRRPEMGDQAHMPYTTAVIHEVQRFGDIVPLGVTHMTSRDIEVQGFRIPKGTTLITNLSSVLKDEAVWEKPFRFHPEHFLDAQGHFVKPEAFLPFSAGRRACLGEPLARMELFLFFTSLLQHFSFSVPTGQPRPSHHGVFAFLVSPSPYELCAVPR
% is set by controls: 0 for no effect and ±100 for the full control effect.

Cytochrome P450 2C19 (Homo sapiens), sequence (P33261 whole entry, looked up): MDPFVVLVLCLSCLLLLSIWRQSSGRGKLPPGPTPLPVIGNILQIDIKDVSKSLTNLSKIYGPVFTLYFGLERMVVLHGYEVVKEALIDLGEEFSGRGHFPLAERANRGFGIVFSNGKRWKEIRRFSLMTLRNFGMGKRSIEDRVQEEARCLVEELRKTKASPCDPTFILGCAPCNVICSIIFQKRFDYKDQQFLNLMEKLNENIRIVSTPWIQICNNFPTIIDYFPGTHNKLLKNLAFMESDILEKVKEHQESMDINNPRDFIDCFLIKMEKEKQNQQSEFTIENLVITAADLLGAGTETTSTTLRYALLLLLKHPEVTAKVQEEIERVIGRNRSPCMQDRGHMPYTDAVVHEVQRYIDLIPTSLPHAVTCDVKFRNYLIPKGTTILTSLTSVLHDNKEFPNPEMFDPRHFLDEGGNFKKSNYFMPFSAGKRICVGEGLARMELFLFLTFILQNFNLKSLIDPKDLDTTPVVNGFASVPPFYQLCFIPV
Cytochrome P450 1A2 (Homo sapiens), sequence (P05177 whole entry, looked up): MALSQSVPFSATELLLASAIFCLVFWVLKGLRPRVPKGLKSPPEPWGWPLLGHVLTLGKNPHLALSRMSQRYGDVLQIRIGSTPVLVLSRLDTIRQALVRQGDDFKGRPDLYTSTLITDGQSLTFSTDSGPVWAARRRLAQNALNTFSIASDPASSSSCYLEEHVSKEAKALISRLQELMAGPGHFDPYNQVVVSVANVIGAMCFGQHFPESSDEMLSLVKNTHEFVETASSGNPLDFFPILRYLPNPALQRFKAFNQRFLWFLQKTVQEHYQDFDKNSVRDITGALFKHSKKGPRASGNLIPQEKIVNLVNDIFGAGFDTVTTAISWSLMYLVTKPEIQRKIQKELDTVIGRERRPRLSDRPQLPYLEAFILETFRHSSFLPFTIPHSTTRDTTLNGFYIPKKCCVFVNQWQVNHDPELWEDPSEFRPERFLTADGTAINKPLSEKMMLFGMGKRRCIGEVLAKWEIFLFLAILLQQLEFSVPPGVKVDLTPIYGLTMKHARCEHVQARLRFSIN
Cytochrome P450 3A4 (Homo sapiens), sequence (P08684 whole entry, looked up): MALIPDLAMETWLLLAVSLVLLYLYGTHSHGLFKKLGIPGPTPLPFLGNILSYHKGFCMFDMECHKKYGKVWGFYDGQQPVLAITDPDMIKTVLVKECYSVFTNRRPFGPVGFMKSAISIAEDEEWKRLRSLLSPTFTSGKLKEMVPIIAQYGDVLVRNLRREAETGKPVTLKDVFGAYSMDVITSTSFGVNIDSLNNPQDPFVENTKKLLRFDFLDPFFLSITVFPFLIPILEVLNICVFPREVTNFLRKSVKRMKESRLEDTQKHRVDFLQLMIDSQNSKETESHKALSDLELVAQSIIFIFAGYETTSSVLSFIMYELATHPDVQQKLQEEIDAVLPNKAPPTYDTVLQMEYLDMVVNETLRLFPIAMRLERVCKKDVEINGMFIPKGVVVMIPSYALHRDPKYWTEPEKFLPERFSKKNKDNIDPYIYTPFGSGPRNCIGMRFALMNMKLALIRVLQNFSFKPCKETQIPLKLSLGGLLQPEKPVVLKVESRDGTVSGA
Cytochrome P450 2C9 (Homo sapiens), sequence (P11712 whole entry, looked up): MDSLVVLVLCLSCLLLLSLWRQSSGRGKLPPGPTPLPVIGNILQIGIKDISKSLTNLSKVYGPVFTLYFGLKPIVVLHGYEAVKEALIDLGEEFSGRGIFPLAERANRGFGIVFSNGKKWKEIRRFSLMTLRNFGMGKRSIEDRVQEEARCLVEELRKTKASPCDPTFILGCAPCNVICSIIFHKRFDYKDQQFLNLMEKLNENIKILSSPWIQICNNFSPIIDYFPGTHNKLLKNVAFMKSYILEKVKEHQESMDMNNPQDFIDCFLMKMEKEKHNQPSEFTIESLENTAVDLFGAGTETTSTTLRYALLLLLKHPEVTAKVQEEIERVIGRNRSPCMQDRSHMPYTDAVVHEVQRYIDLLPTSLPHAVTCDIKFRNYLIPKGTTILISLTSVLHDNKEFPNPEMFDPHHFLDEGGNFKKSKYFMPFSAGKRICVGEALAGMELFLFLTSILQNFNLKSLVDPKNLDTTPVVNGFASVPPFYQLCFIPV

As for `CC(=O)Nc1ccc(OCCOCCOc2ccc(NC(C)=O)cc2)cc1`, the molecule was called inactive in assay [1] and in assay [2]. Moreover, the results for the Potency in assay [3] and in assay [4] were 17.4 µM (active) and 5.49 µM (active), respectively. The Potency result in assay [5], in assay [6] and in assay [7] was “inactive” throughout.

`CN(C)CCC[C@@]1(c2ccc(F)cc2)OCc2cc(C#N)ccc21`: the outcome in assay [1] and in assay [2] was inactive. The Potency entry in assay [3], in assay [4] and in assay [5] was “inactive” each time.

For `C[C@@H]1NC(=O)[C@@H](N)CNC(=O)[C@H](C2CCNC(N)=N2)NC(=O)/C(=C/NC(N)=O)NC(=O)[C@H](CNC(=O)C[C@@H](N)CCCN)NC1=O` (some centres undefined), the result in assay [1] and in assay [2] was inactive. Also, the activity change, negative = inhibition in assay [8] is -6.52% [at 0.435 µM]; in assay [4] it was 3.32% [at 0.435 µM]; in assay [6], 0.491% [at 0.29 µM].

As to `CCCCC(CC)CCC(CC(C)C)OS(=O)(=O)O` (centres undefined), the outcome in assay [1] and in assay [2] was inactive. The Potency result in assay [8], in assay [5] and in assay [7] was “inactive” each time. In assay [4], the Potency was 31.7 µM (active).

Turning to `CC[C@@]1(c2ccccc2)NC(=O)N(C)C1=O`, the outcome in assay [1] and in assay [2] was inactive. The Potency result in assay [8], in assay [4], in assay [5], in assay [6] and in assay [7] was “inactive” throughout.

For `CN(C)CCc1c[nH]c2ccc(C[C@H]3COC(=O)N3)cc12`, the outcome in assay [1] and in assay [2] was inactive. In addition, the Potency entry in assay [3], in assay [4], in assay [6] and in assay [7] was “inactive” each time.

Consider `CC(=O)OCC(=O)[C@@]1(O)CC[C@H]2[C@@H]3CCC4=CC(=O)C=C[C@]4(C)[C@H]3[C@@H](O)C[C@@]21C`, for which the molecule was called inactive in assay [1] and in assay [2]. For the same molecule, the Potency result in assay [8], in assay [3], in assay [4], in assay [5] and in assay [6] was “inactive” each time.

Consider `CNCCc1ccccn1`, for which the call in assay [1] and in assay [2] was inactive. The Potency result in assay [8], in assay [4], in assay [5] and in assay [7] was “inactive” each time.

With `O=P(O)(O)C(O)(Cc1cccnc1)P(=O)(O)O`, the molecule was classed as inactive in assay [1] and in assay [2]. The Potency entry in assay [8], in assay [3], in assay [4], in assay [5], in assay [6] and in assay [7] was “inactive” throughout.

As to `COc1cnc(NS(=O)(=O)c2ccc(N)cc2)nc1`, the molecule was classed as inactive in assay [1] and in assay [2]. Also, the Potency entry in assay [8], in assay [4], in assay [5], in assay [6] and in assay [7] was “inactive” each time.

Regarding `CN1C(CCl)Nc2cc(Cl)c(S(N)(=O)=O)cc2S1(=O)=O` (centres undefined), the molecule was called inactive in assay [1] and in assay [2]. Further, the Potency entry in assay [8], in assay [3], in assay [4], in assay [5] and in assay [6] was “inactive” throughout.

On to `CCCCN=C(N)N=C(N)N`, for which the molecule was classed as inactive in assay [1] and in assay [2]. Further, the Potency result in assay [3], in assay [4], in assay [6] and in assay [7] was “inactive” throughout.

Take `CC(C)OC(=O)C(C(=O)OC(C)C)=C1SC=CS1`: the molecule was classed as inactive in assay [1] and in assay [2]. For the same molecule, the Potency entry in assay [8], in assay [6] and in assay [7] was “inactive” throughout. The Potency in assay [3] was 34.7 µM (active); in assay [5], 13.8 µM (active).

Take `COC(=O)N/N=C/c1c[n+]([O-])c2ccccc2[n+]1[O-]`: the result in assay [1] and in assay [2] was inactive. For the same molecule, the Potency entry in assay [3], in assay [4], in assay [5], in assay [6] and in assay [7] was “inactive” each time.

Take `C[C@]12C=CC(=O)C=C1[C@@H](F)C[C@@H]1[C@@H]2[C@@H](O)C[C@@]2(C)[C@H]1CC[C@]2(O)C(=O)CO`: the outcome in assay [1] and in assay [2] was inactive. The Potency entry in assay [8], in assay [3], in assay [4], in assay [5] and in assay [6] was “inactive” each time.

Turning to `Nc1ccc(C(=O)NCC(=O)O)cc1`, the call in assay [1] and in assay [2] was inactive. Besides, the Potency entry in assay [3], in assay [4], in assay [5], in assay [6] and in assay [7] was “inactive” throughout.

With `C[n+]1ccccc1/C=N/O`, the result in assay [1] and in assay [2] was inactive. Besides, the Potency entry in assay [8], in assay [3], in assay [4], in assay [6] and in assay [7] was “inactive” each time.

Regarding `C[C@@H](CN1CC(=O)NC(=O)C1)N1CC(=O)NC(=O)C1`, the molecule was classed as inactive in assay [1] and in assay [2]. The Potency result in assay [8], in assay [4], in assay [5] and in assay [7] was “inactive” each time.

Consider `CC(C)CC(=O)N[C@H](C(=O)N[C@H](C(=O)N[C@@H](CC(C)C)[C@@H](O)CC(=O)N[C@@H](C)C(=O)N[C@@H](CC(C)C)[C@@H](O)CC(=O)O)C(C)C)C(C)C` (Isovaleryl-VV[Sta]A[Sta]-OH), for which the call in assay [1] and in assay [2] was inactive. Further, the Potency result in assay [8], in assay [4], in assay [6] and in assay [7] was “inactive” each time.

As for `O=C(OOC(=O)c1ccccc1)c1ccccc1`, the result in assay [1] and in assay [2] was inactive. In addition, the Potency entry in assay [8], in assay [4], in assay [5], in assay [6] and in assay [7] was “inactive” throughout.

Turning to `CN1CCN(C(=O)C2CCCCC2)CC1`, the result in assay [1] and in assay [2] was inactive. Also, the Potency entry in assay [8], in assay [4], in assay [5], in assay [6] and in assay [7] was “inactive” throughout.

For the molecule `COc1cc(OC)cc(OC)c1`, the molecule was called inactive in assay [1] and in assay [2]. In addition, the Potency entry in assay [8], in assay [3], in assay [4], in assay [6] and in assay [7] was “inactive” throughout. Moreover, the Potency in assay [5] was 17.4 µM (active).

For `C[C@H]1COc2c(C3(N)CC3)c(F)cc3c(=O)c(C(=O)O)cn1c23`, the molecule was called inactive in assay [1] and in assay [2]. The Potency entry in assay [8], in assay [3], in assay [6] and in assay [7] was “inactive” each time.

For the molecule `C[C@@H]1CC[C@@]2(OC1)O[C@H]1C[C@H]3[C@@H]4CC[C@H]5C[C@@H](O)CC[C@]5(C)[C@H]4CC(=O)[C@]3(C)[C@H]1[C@@H]2C`, the molecule was called inactive in assay [1] and in assay [2]. For the same molecule, the activity change, negative = inhibition was 11.3% [at 10.5 µM] in assay [3]; 3.54% [at 10.5 µM] in assay [4]; 10.1% [at 10.5 µM] in assay [5]; 3.03% [at 6.97 µM] in assay [6]; 29.8% [at 10.5 µM] in assay [7].
